According to PubChem BioAssay AID588397 (National Center for Advancing Translational Sciences (NCATS), 2011):
The campaign covered roughly 1,300 compounds. About 1,000 (77%) were called active. Not shown: some 7% with an inconclusive outcome. The set was probably picked from earlier hits. The list shows a part of the results. Values without a mark were called inactive. Calls come from the whole dose curve; as a rule, active = well fitted inhibition curve with a large enough effect; inconclusive = small, poorly fitted or top-dose-only effect; inactive = no such curve, though single readings can be large or run the other way.

Assay: qHTS of small molecules that selectively kill Giardia lamblia: Hit Validation.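 Note: viability measured as ATP content by luminescence so killing lowers signal; nearly all actives have a fitted effect of over 65% in size.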
Details: Giardia lamblia trophozoite viability, dose-response; series mostly up to 38.3 µM; activity change, negative = killing: at the top concentration
Text: Giardia lamblia is a human pathogen afflicting impoverished nations, and the most common cause of outbreaks of diarrhea in the United States. Giardia has been classified by the CDC as a category B bioterrorism organism. The favored anti giardiasis drugs in the US are metronidazole or tinidazole, compounds that have undesirable side effects. Moreover, increasing resistance to drug regimes and recurrence are a concern. It is thus clear that alternative drug treatments are needed.
In a collaboration between the University of Maryland, College Park and the NIH Chemical Genomics Center, a bioluminescence Giardia viability assay based on the trophozoites' ATP content was developed. This assay is suitable for high throughput screening, and miniaturized the assay for compound screening in 1536-well plates. The goal of the project is to screen the Molecular Libraries Small Molecule Repository (MLSMR) for compounds that selectively kill Giardia trophozoites.
NIH Chemical Genomics Center [NCGC]
NIH Molecular Libraries Probe Centers Network [MLPCN]
Assay Submitter (PI): Osnat Herzberg, University of Maryland, College Park, MD.
1. Dispense 2 ul/well media
2. Dispense 23 nl/well compounds
3. Dispense 4 ul/well Giardia trophozoites at a concentration of 100 cells/well
4. Incubate 48 hrs at 37 deg C anaerobically
5. Dispense 4 ul/well ATPLite 1-Step Luminescence assay kit
6. Incubate 15-30 min at room temperature
7. Read luminescence signal on ViewLux plate reader
% is set by controls: 0 for no effect and ±100 for the full control effect; potency is the fitted concentration of half-maximal effect.

| SMILES | activity change, negative = killing [%] | Potency |
| --- | --- | --- |
| CCN(CC)/[N+]([O-])=N/Oc1ccc([N+](=O)[O-])cc1[N+](=O)[O-] | – | 4100 nM (active) |
| Cc1cc([N+](=O)[O-])nn1Cc1noc(C(=O)NCc2ccc3c(c2)OCO3)n1 | -30.3 | – |
| O=[N+]([O-])c1ccc2c3n([n+]([O-])c2c1)CCN=C3c1ccc(Cl)cc1 | – | 4100 nM (active) |
| CCN(C(=O)C1CCN(S(=O)(=O)c2ccc3c(c2)oc(=O)n3C)CC1)c1cccc(C)c1 | -7.64 | – |
| CCn1nnc(NC(=O)c2ccc([N+](=O)[O-])o2)n1 | – | 1450 nM (active) |
| O=C(CNc1ccc2ccccc2c1)N/N=C/c1ccc([N+](=O)[O-])o1 | – | 1030 nM (active) |
| O=[n+]1c2c(n([O-])c3cc(Br)ccc31)CCC2 | – | 2310 nM (active) |
| O=C(Nc1cc(S(=O)(=O)N2CCOCC2)ccc1N1CCOCC1)c1ccc([N+](=O)[O-])s1 | – | 4100 nM (active) |
| [O-][n+]1c2ccccc2c2n1CCCN=C2c1ccc(Cl)cc1 | – | 1300 nM (active) |
| COc1ccc(C(=O)COC(=O)c2ccccc2NS(=O)(=O)c2ccc(O)c([N+](=O)[O-])c2)cc1 | – | 1450 nM (active) |
| CN(C(=O)c1cccc(NC(=O)Cc2ccc(NC(=O)C3CCN(C(=O)c4ccccc4)CC3)cc2)c1)C1CC1 | 4.59 | – |
| S=C(NCCc1ccccc1)N/N=C/c1cccs1 | – | 23100 nM (active) |
| CSCCC(NC(=O)OC(C)(C)C)C(=O)Oc1ccc2c(=O)c(-c3ccc4c(c3)OCCO4)coc2c1 (configuration not stated) | – | 1030 nM (active) |
| COc1cc(CNc2nnnn2C)cc(OC)c1OC | 7.64 | – |
| Cc1ccc(N=c2c([N+](=O)[O-])nn(-c3ccccc3)n2O)c(C)c1 | – | 1030 nM (active) |
| Cc1ccc(NCC(=O)N/N=C\c2ccc([N+](=O)[O-])o2)cc1 | – | 650 nM (active) |
| O=C(Cc1ccc([N+](=O)[O-])cc1)N/N=C/c1ccc([N+](=O)[O-])o1 | – | 1160 nM (active) |
| O=C1c2ccccc2C(=O)C1c1ccncc1 | – | 7290 nM (active) |
| O=C(Nc1ncccn1)c1ccc([N+](=O)[O-])o1 | – | 1300 nM (active) |
| CCOC(=O)C1=C(C)NC(=O)NC1c1ccc([N+](=O)[O-])o1 (configuration not stated) | – | 1160 nM (active) |
| CCOC(=O)CN1C(=O)S/C(=C/c2cccc([N+](=O)[O-])c2O)C1=O | – | 2310 nM (active) |

| SMILES | activity change, negative = killing [%] | Potency |
| --- | --- | --- |
| CC(=O)Nc1ccc(/C=C/c2noc(-c3ccccc3O)n2)cc1 | -11.3 | – |
| Cc1ncc([N+](=O)[O-])n1CCOC(=O)Nc1ccc(Cl)c(Cl)c1 | – | 230 nM (active) |
| CC(C)(C)[C@H](N)C(=O)N[C@H]1CCC2C3CC=C4C[C@@H](O)CC[C@]4(C)C3CC[C@@]21C (some centres not stated) | – | 2900 nM (active) |
| O=C(Cn1cnc2c(OCc3ccccc3)ncnc21)NCCCc1ccccc1 | -15 | – |
| COc1ccc(C(=O)c2c3ccc(C(F)(F)F)cc3[n+]([O-])n2CCCN)cc1 | – | 1300 nM (active) |
| CCS(=O)(=O)N1Cc2ccccc2CC1C(=O)Nc1ccccc1OC (configuration not stated) | -4.77 | – |
| Cc1ccc(OCC(=O)N(Cc2cccc(Cl)c2)C2CCS(=O)(=O)C2)cc1C (configuration not stated) | -0.809 | – |
| CCOC(=O)N1C(C)CN(/[N+]([O-])=N/Oc2ccc([N+](=O)[O-])cc2[N+](=O)[O-])CC1C (configuration not stated) | – | 5790 nM (active) |
| O=C(N/N=C\c1ccc([N+](=O)[O-])o1)C1COc2ccccc2O1 (configuration not stated) | – | 818 nM (active) |
| Cc1cnc([N+](=O)[O-])n1CCOC(=O)NC(=O)c1ccc(F)cc1 | – | 1160 nM (active) |
| O=C(Cc1ccc2c(c1)OCO2)NN=Cc1ccc([N+](=O)[O-])o1 | – | 918 nM (active) |
| COc1cc(/C=C2\SC(=O)N(c3ccc(Cl)cc3)C2=O)cc([N+](=O)[O-])c1O | – | 4100 nM (active) |
| COc1cc(-c2noc(C)c2C(=O)NCC[C@@H]2CCCN2C)cc(OC)c1OC | 10.1 | – |
| Cc1ccc(OCC(=O)c2cc(C)n(-c3ccccc3)c2C)c([N+](=O)[O-])n1 | – | 516 nM (active) |
| Cc1ccc(NC(=O)CN2C(=O)S/C(=C/c3ccc(O)c([N+](=O)[O-])c3)C2=O)cc1C | – | 1300 nM (active) |
| Cc1cccc(N2CCN(Cc3ccc([N+](=O)[O-])o3)CC2)c1C | – | 729 nM (active) |
| COc1cccc(/C=C/c2ccc3ccccc3n2)c1OC(C)=O | – | 8180 nM (active) |
| Cc1ccc(-n2c(C)cc(C(=O)COc3cccnc3[N+](=O)[O-])c2C)cc1 | – | 516 nM (active) |
| COc1ccccc1NS(=O)(=O)c1cccc(C(=O)N/N=C/c2ccc([N+](=O)[O-])o2)c1 | – | 4100 nM (active) |
| CCOC(=O)C1=C(C)NC2=C(C(=O)c3ccccc32)C1c1ccc([N+](=O)[O-])o1 (configuration not stated) | – | 729 nM (active) |
| NCCCn1c(C(=O)c2ccc(Cl)cc2)c2ccc(C(F)(F)F)cc2[n+]1[O-] | – | 410 nM (active) |

| SMILES | activity change, negative = killing [%] | Potency |
| --- | --- | --- |
| Cc1ccc(C2=NCCn3c2c2ccc([N+](=O)[O-])cc2[n+]3[O-])cc1 | – | 1300 nM (active) |
| CC1CC(C)C(=O)C(C(CC2CC(=O)NC(=O)C2)OC(=O)CC(=O)c2ccccc2)C1 (configuration not stated) | – | 130 nM (active) |
| O=C(N/N=C\c1ccc(O)c([N+](=O)[O-])c1)C1COc2ccccc2O1 (configuration not stated) | – | 5160 nM (active) |
| CC(=O)Nc1ccc(S(=O)(=O)NCCC(=O)N2CCN(c3ccccc3Cl)CC2)cc1 | -25.3 | – |
| Cc1cccc(N=Nc2c(C)c(C#N)c(O)[nH]c2=O)c1 | – | 3650 nM (active) |
| NC(=O)C1CCN(c2ncccc2[N+](=O)[O-])CC1 | – | 1160 nM (active) |
| CN(C)c1ccc(/C=C/c2ccc3ccccc3n2)cc1 | – | 460 nM (active) |
| Cc1c(NC2(C#N)CCCC2)c(=O)n(-c2ccccc2)n1C | -13.8 | – |
| CC1(C)[N+]([O-])=C2C(=[N+]([O-])C1(C)C)c1ccccc1/C2=N\O | – | 1630 nM (active) |
| O=[N+]([O-])c1ccc(CN2CCN(c3ccccc3Cl)CC2)o1 | – | 650 nM (active) |
| O=[n+]1c2c(n([O-])c3cc(Br)ccc31)CCCC2 | – | 2310 nM (active) |
| O=C(CCN1C(=O)c2ccccc2C1=O)NCc1ccc(F)cc1 | -5.49 | – |
| O=C(Nc1ccc(N2CCCC2)c(Cl)c1)c1ccc([N+](=O)[O-])o1 | – | 1830 nM (active) |
| Cc1cc(N)ccc1N=Nc1c(C)n(C)n(-c2ccccc2)c1=O | – | 729 nM (active) |
| O=c1cccc(-c2ccccc2)[nH]1 | -19.2 | – |
| C[C@@H]1CN([C@@H](C)CO)C(=O)c2cccc(NS(=O)(=O)c3cccs3)c2O[C@H]1CN(C)Cc1ccc(C(F)(F)F)cc1 | – | 3650 nM (active) |
| Cc1ncc([N+](=O)[O-])n1CCOC(=O)Nc1ccc([N+](=O)[O-])cc1 | – | 146 nM (active) |
| O=C1CC(c2ccc(F)cc2)CC2=C1C(c1ccc([N+](=O)[O-])o1)Nc1ccccc1N2 (configuration not stated) | – | 163 nM (active) |
| O=C(Oc1cccc2c(O)cccc12)c1ccccc1Cl | -9.35 | – |
| O=C1CC(SC(=Nc2ccccc2)Nc2ccccc2)C(=O)N1c1cccc2ccccc12 (configuration not stated) | 8.54 | – |
